Measured values: PubChem BioAssay (EPA / NIEHS)
“And” between values parts separate entries of the source, which are not always exact repeats. Identical values can stand only once. Inconclusive results are not listed. Some compounds were tested as several samples or in several runs, with calls that do not always agree. The source made the active and inactive calls. How the source made its calls, unless noted: active means hit-call score of the fitted dose curve at least 0.9, where 1 is the maximum; inactive means score below 0.9.

Legend:
[1] = system: Brachyury (BRA) Protein Expression, Deisenroth Lab, TBXT (gene 6862); assay: CCTE_Deisenroth_DEVTOX-GLR_legacy_Bra: (Legacy) CCTE's DevTox GLR-Endo Assay Evaluation of Brachyury (BRA) Protein Expression, Deisenroth Lab (AID 2284329)
Outline: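 Percent Bra-positive cells, scored by high-content imaging against a threshold of 5x BMAD over the undifferentiated control median, with the 0.2% DMSO median subtracted. RUES2-GLR cultures were dosed twice at 24 h intervals across a 48 h differentiation, at 1 nM–200 uM in ten steps, with n=4 replicates.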

[2] = CCTE_Deisenroth_DEVTOX-GLR_legacy_CellCount: (Legacy) Viability Assessment in CCTE's DevTox GLR-Endo Assay, Deisenroth Lab (AID 2284331); details: actives raise or lower the signal
Outline: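 Nuclei count by fluorescence high-content imaging (5 fields/well) after 48 h differentiation of RUES2-GLR cells. Two exposures, 24 h apart; 1 nM - 200 uM series; n=4. Bidirectional fit vs DMSO.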

[3] = VALA_TUBIPS_Antagonist_TubuleLength: VALA Sciences human iPS-derived Endothelial Tubule Formation (TUBIPS) Antagonist Assay (AID 2284313; active means hit-call score of the fitted dose curve at least 0.9, where 1 is the maximum)
Outline: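 Tubule length was quantified by high-content imaging of CD31- and nuclear-stained cells, with 0.1% DMSO as neutral and 100 uM suramin as inhibition control. Compounds were applied for 3 days, in 10 ng/ml VEGF, to cultures pre-grown 3 days.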

[4] = VALA_MIGHUV2_WoundArea: VALA Sciences human Umbilical Vein Endothelial Cell Migration (MIGHUV) Assay, Area of Scratch Wound after Recovery (AID 2284316; active means hit-call score of the fitted dose curve at least 0.9, where 1 is the maximum)
Outline: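 Wound-area endpoint read by fluorescence imaging of Hoechst-stained nuclei after a 24 h recovery period following scratch of HUVEC monolayers (9000 cells/well). Chemicals dosed within 30 min post-scratch, triplicate 6-point series, 0.1% DMSO vehicle; Cytochalasin D positive control.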

[5] = system: IYD (gene 389434); assay: CCTE_GLTED_hIYD: CCTE's human Iodotyrosine Deiodinase (xIYD) Inhibition Assay, Great Lakes Toxicology and Ecology Division (GLTED) Lab (AID 2284317; active means hit-call score of the fitted dose curve at least 0.9, where 1 is the maximum;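 further: cell-free human IYD enzyme made in baculovirus insect cells; iodide freed from monoiodotyrosine measured by cerium arsenite color change at 420 nm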)
Outline: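 In the IYD assay, iodide released from MIT by insect-cell-expressed human enzyme was quantified after 3 h via Sandell-Kolthoff rate at 420 nm, with plate-wise normalization to MNT and solvent controls.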

[6] = VALA_TUBIPS_Antagonist_CellCount: Viability Assessment in the VALA Sciences human iPS-derived Endothelial Tubule Formation (TUBIPS) Antagonism Assay (AID 2284335; active means hit-call score of the fitted dose curve at least 0.9, where 1 is the maximum)
[7] = VALA_MIGHUV1_ScratchOnly_WoundArea: VALA Sciences human Umbilical Vein Endothelial Cell Migration (MIGHUV) Assay, Area of Scratch Wound Inhibited Recovery (AID 2284336; active means hit-call score of the fitted dose curve at least 0.9, where 1 is the maximum)
Outline: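 Wound area remaining after 24 h recovery imaged by Hoechst nuclear fluorescence in scratched HUVEC cultures, chemicals added within 30 min of scratching across a 6-point series. Gain of signal fitted against 0.1% DMSO; cytochalasin D positive control.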

[8] = VALA_TUBHUV_Agonist_TubuleLength: VALA Sciences human Umbilical Vein Endothelial Tubule Formation (TUBHUV) Agonism Assay (AID 2284337; active means hit-call score of the fitted dose curve at least 0.9, where 1 is the maximum)
Outline: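 Tubule length quantified by CD31 immunofluorescence imaging after fixation. HUVEC-HDF co-cultures (1:3) pre-grown 3 days with 10 ng/ml VEGF, then dosed 3 days in VEGF medium; 0.1 % DMSO vehicle baseline.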

[9] = VALA_TUBIPS_Agonist_CellCount: Viability Assessment in the VALA Sciences human iPS-derived Endothelial Tubule Formation (TUBIPS) Agonism Assay (AID 2284338; active means hit-call score of the fitted dose curve at least 0.9, where 1 is the maximum)
[10] = IUF_NPC2-5_viability_120hr: Viability Assessment at 120 hours in the Leibniz Research Institute for Environmental Medicine (IUF) Neural Progenitor Cell Migration and Differentiation Assay (NPC2-5) (AID 2284312)
Outline: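 Alamar blue resorufin fluorescence read after 5 days of differentiation, with compound present from day 0 and replenished at day 3. Primary hNPC spheres on laminin-coated plates, 37C; seven concentrations plus solvent control, fitted against DMSO.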

[11] = CCTE_Mundy_HCI_iCellGluta_NOG_NeuriteLength: CCTE's Neurite Outgrowth Assay in iCellGluta cells for Neurite Length, Mundy Lab (AID 2284318; active means hit-call score of the fitted dose curve at least 0.9, where 1 is the maximum)
Outline: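 Automated high-content imaging of betaIII-tubulin (Alexa Fluor-488) and Hoechst-stained cells gave neurite length, normalized to the DMSO baseline.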

[12] = TAMU_PeakParms_SingleDonor1434_Asystole: Texas A&M University (TAMU) 1.5-hr Human Induced Pluripotent Stem Cell (iPSC)-derived Cardiomyocytes Calcium (Ca+2) Flux Assay for Cardiotoxicity: Asystole (quiescence of beating) (AID 2284328; active means hit-call score of the fitted dose curve at least 0.9, where 1 is the maximum)
Outline: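 Average Ca2+-flux peak frequency (beats/s) was recorded in single-donor iPSC-derived cardiomyocytes after 90 min exposure (0.2–100 uM final, 0.5% DMSO). Asystole POD set as EC95 against DMSO, no preprocessing.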

[13] = IUF_NPC1_cytotoxicity_72hr: Cytotoxicity Assessment at 72 hours in the Leibniz Research Institute for Environmental Medicine (IUF) Neural Progenitor Cell Proliferation Assay (NPC1) (AID 2284332; active means hit-call score of the fitted dose curve at least 0.9, where 1 is the maximum;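 further: rising LDH signal means more cytotoxicity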)
Outline: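 Cytotoxicity by LDH membrane-integrity assay on medium supernatants, fluorescence via resazurin reduction, after 3-day single exposure of primary hNPC spheres at 37C, pH 7.2-7.6 with growth factors. Fitted upward against baseline.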

[14] = CCTE_Mundy_HCI_iCellGluta_NOG_NeuronCount: CCTE's Neurite Outgrowth Assay in iCellGluta cells for Neuron Count, Mundy Lab (AID 2284340; active means hit-call score of the fitted dose curve at least 0.9, where 1 is the maximum;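 further: cells fixed about 48 h after compound addition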)
Outline: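 Neuron count read by automated high-content imaging of Hoechst 33342 and betaIII-tubulin/Alexa Fluor-488 labelling in human iPSC glutamatergic neurons. Activity fitted relative to DMSO.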

[15] = CCTE_Deisenroth_5AR_NBTE_donor: CCTE's 5alpha-reductase NanoBRET Target Engagement Assay […], Deisenroth Lab (AID 2284319); details: actives raise or lower the signal
Outline: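 Donor NanoLuc luminescence at 460-20 nm is the read-out, serving artifact detection. Transiently expressed SRD5A2-NanoLuc in HEK293T; 5 h total chemical exposure, testosterone tracer added for the final 2 h; fitting bidirectional relative to DMSO baseline.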

[16] = CCTE_Deisenroth_5AR_NBTE_acceptor: CCTE's 5alpha-reductase NanoBRET Target Engagement Assay - Autofluorescence Screen, Deisenroth Lab (AID 2284321); details: actives raise or lower the signal;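 further: compound fluorescence in the acceptor channel under 460 nm excitation flags autofluorescence artifacts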
Outline: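 HEK293T cell-based NanoBRET assay read 5 h after dosing; this acceptor channel serves as an autofluorescence artifact screen. Chemicals at nominal 100 uM were scanned in three independent runs (n=3), excitation 460 nm. Fitting was bidirectional versus DMSO baseline.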

[17] = system: SRD5A2 (gene 6716); assay: CCTE_Deisenroth_5AR_NBTE_ratio: CCTE's 5alpha-reductase NanoBRET Target Engagement Assay - Ratio, Deisenroth Lab (AID 2284322); details: actives raise or lower the signal
Outline: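 HEK293T cells transiently expressing an SRD5A2-NanoLuc fusion (20 h post-transfection) were exposed to test chemical (10 nM - 29.9 uM, 8 points) for 3 h, then testosterone tracer for a further 2 h. Acceptor/donor BRET ratio was fitted bidirectionally against DMSO baseline.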

[18] = VALA_TUBIPS_Agonist_TubuleLength: VALA Sciences human iPS-derived Endothelial Tubule Formation (TUBIPS) Agonism Assay (AID 2284311; active means hit-call score of the fitted dose curve at least 0.9, where 1 is the maximum)
Outline: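 Agonist-mode readout is the gain in imaged tubule length versus DMSO baseline. It was measured by fluorescence high-content imaging 72 h after dosing human iPSC-derived endothelial cells.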

[19] = VALA_TUBHUV_Antagonist_TubuleLength: VALA Sciences human Umbilical Vein Endothelial Tubule Formation (TUBHUV) Antagonism Assay (AID 2284325; active means hit-call score of the fitted dose curve at least 0.9, where 1 is the maximum)
Outline: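 Tubule length was imaged via CD31 immunofluorescence after a further 3-day compound exposure in 10 ng/ml VEGF, following 3-day pre-culture of HUVEC with HDF at 1:3. Vehicle 0.1% DMSO; suramin (100 uM) inhibition control.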

[20] = system: TTR (gene 7276); assay: CCTE_GLTED_hTTR_0.5uM: CCTE's human Transthyretin (hTTR) Inhibition Assay, with 0.5uM TTR, Great Lakes Toxicology and Ecology Division (GLTED) Lab (AID 2284320)
Outline: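 Probe (ANSA) displacement from 0.5 uM human transthyretin was followed by fluorescence (ex 380, em 475) after a 2 h incubation with chemical. Activity was scored as signal loss and fitted positively relative to DMSO.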

SMILES: CC(O)CO (stereo not drawn)
- outcome [1]: inactive
- outcome [2]: inactive

SMILES: CCCCCCCCCCCCc1ccccc1S(=O)(=O)O
- outcome [3]: inactive
- outcome [4]: inactive
- AC50 [5]: 34.4 µM (active)
- outcome [6]: inactive
- outcome [7]: inactive
- AC50 [8]: 15.6 µM (active)
- AC50 [9]: 1.5 µM (active)

SMILES: CC#C[C@]1(O)CC[C@H]2[C@@H]3CCC4=CC(=O)CCC4=C3[C@@H](c3ccc(N(C)C)cc3)C[C@@]21C
- outcome [10]: inactive
- AC50 [11]: 50 µM (active)
- outcome [11]: inactive
- outcome [12]: inactive
- outcome [13]: inactive
- AC50 [14]: 27.3 µM (active)
- outcome [14]: inactive

SMILES: CCOC(=O)CC(O)(CC(=O)OCC)C(=O)OCC
- outcome [15]: inactive
- outcome [16]: inactive
- outcome [17]: inactive

SMILES: O=C(O)Cc1cc(I)c(Oc2cc(I)c(O)c(I)c2)c(I)c1
- outcome [18]: inactive
- outcome [3]: inactive
- outcome [4]: inactive
- outcome [19]: inactive
- outcome [7]: inactive
- outcome [8]: inactive
- outcome [9]: inactive

SMILES: c1ccc2c(c1)Cc1ccccc1-2
- outcome [12]: inactive

SMILES: C=C(C)C(=O)OCCC(F)(F)C(F)(F)C(F)(F)C(F)(F)C(F)(F)C(F)(F)F
- outcome [11]: inactive
- outcome [14]: inactive

SMILES: CCC(=C(c1ccc(O)cc1)c1ccc(OCCN(C)C)cc1)c1ccccc1
- outcome [5]: inactive

SMILES: O=C1OC2(c3ccccc31)c1cc(Br)c(O)c(Br)c1Oc1c2cc(Br)c(O)c1Br
- AC50 [5]: 42.2 µM (active)
- outcome [15]: inactive
- outcome [16]: inactive
- AC50 [17]: 7.55 µM (active)

SMILES: COCC(C)OCC(C)O (stereo not drawn)
- outcome [15]: inactive
- outcome [16]: inactive
- outcome [17]: inactive

SMILES: O=[N+]([O-])c1ccc(O)cc1
- outcome [15]: inactive
- outcome [16]: inactive
- AC50 [17]: 71.2 µM (active)

SMILES: OCCC(F)(F)C(F)(F)C(F)(F)C(F)(F)C(F)(F)C(F)(F)F
- outcome [11]: inactive
- outcome [14]: inactive

SMILES: CC(C)(C)c1ccc(O)c(C(C)(C)C)c1
- AC50 [5]: 100 µM (active)

SMILES: CCN(CC)CCNc1ccc(CNC=O)c2sc3ccc(OC)cc3c(=O)c12
- outcome [15]: inactive
- outcome [16]: inactive
- outcome [17]: inactive

SMILES: c1ccc2cc3c(ccc4ccccc43)cc2c1
- outcome [12]: inactive

SMILES: c1ccc2c(c1)ccc1ccccc12
- outcome [12]: inactive

SMILES: OCCC(F)(F)C(F)(F)C(F)(F)C(F)(F)C(F)(F)C(F)(F)C(F)(F)C(F)(F)F
- outcome [11]: inactive

SMILES: CN1CCC[C@H]1c1cccnc1
- outcome [10]: inactive

SMILES: FC(F)(I)C(F)(F)C(F)(F)C(F)(F)C(F)(F)C(F)(F)I
- AC50 [20]: 1.91 µM (active) and 1.88 µM (active)

SMILES: CCCCCCCCOC(=O)CCCCCCCCC(=O)OCCCCCCCC
- outcome [15]: inactive
- outcome [16]: inactive
- outcome [17]: inactive

SMILES: COCC(C)O (stereo not drawn)
- outcome [15]: inactive
- outcome [16]: inactive
- outcome [17]: inactive

SMILES: CC(C)(C)c1cccc(C(C)(C)C)c1O
- AC50 [5]: 100 µM (active)

SMILES: CCCCCCCCCCCCCC[N+](C)(C)C
- AC50 [5]: 88.3 µM (active)
- AC50 [15]: 42.7 µM (active)
- AC50 [16]: 26.2 µM (active)
- AC50 [17]: 75.1 µM (active)

SMILES: C[C@@H]1C[C@H]2[C@@H]3CCC4=CC(=O)C=C[C@]4(C)[C@@]3(F)[C@@H](O)C[C@]2(C)[C@@]1(O)C(=O)COP(=O)(O)O
- outcome [1]: inactive
- outcome [2]: inactive

SMILES: CC1=C(/C=C/C(C)=C/C=C/C(C)=C/C(=O)O)C(C)(C)CCC1
- outcome [10]: inactive
- AC50 [1]: 11.7 µM (active)
- AC50 [2]: 4.44 µM (active)
- outcome [13]: inactive
